The panel holds about 83,000 compounds, 20% with a hit somewhere; the sample as a whole holds those more often.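 Compound tested at a single concentration for 48 hours in 96-well plates; a percent growth value below 10 was scored as active.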 Active and inactive are the calls of the source.
How the values were obtained:
Experiment in all cases: NCI-60 one-dose screen, 48 h (100 = growth as untreated, 0 = no growth, -100 = all killed)
Details in all cases: 10 µM unless noted
K-562 leukemia = test system: K-562 leukemia
MALME-3M melanoma = test system: MALME-3M melanoma
MDA-MB-231 breast = test system: MDA-MB-231 breast
RXF 393 renal = test system: RXF 393 renal
SF-268 CNS = test system: SF-268 CNS
SF-295 CNS = test system: SF-295 CNS
SF-539 CNS = test system: SF-539 CNS
UACC-257 melanoma = test system: UACC-257 melanoma
M14 melanoma = test system: M14 melanoma
HCT-15 colon = test system: HCT-15 colon
HT29 colon = test system: HT29 colon
SNB-75 CNS = test system: SNB-75 CNS
SNB-19 CNS = test system: SNB-19 CNS
U251 CNS = test system: U251 CNS
PC-3 prostate = test system: PC-3 prostate
SK-MEL-5 melanoma = test system: SK-MEL-5 melanoma
UACC-62 melanoma = test system: UACC-62 melanoma
LOX IMVI melanoma = test system: LOX IMVI melanoma
SK-MEL-28 melanoma = test system: SK-MEL-28 melanoma
SK-MEL-2 melanoma = test system: SK-MEL-2 melanoma

Measured: growth

O=C1Nc2cc(Cl)ccc2/C1=C\c1ccc(OCc2ccc([N+](=O)[O-])cc2)cc1
inactive: K-562 leukemia 83.1% | MALME-3M melanoma 75.1% | MDA-MB-231 breast 66.2% | RXF 393 renal 64.3% | SF-268 CNS 86.4% | SF-295 CNS 68.2% | SF-539 CNS 80.7% | UACC-257 melanoma 89.5% | M14 melanoma 83.3% | HCT-15 colon 77.8% | HT29 colon 76.8% | SNB-75 CNS 57.5% | SNB-19 CNS 91% | U251 CNS 81.6% | PC-3 prostate 59.4% | SK-MEL-5 melanoma 84.4% | UACC-62 melanoma 67.8% | LOX IMVI melanoma 65.8% | SK-MEL-28 melanoma 84.7% | SK-MEL-2 melanoma 101%

CCC/C=C/C=C/C(=O)N[C@@H](Cc1cc(F)cc(F)c1)C(=O)N[C@@H]1C(=O)N2CCC[C@H]2C(=O)N2CCCC[C@H]2C(=O)N[C@@H](C)C(=O)N2C[C@H](C)C[C@H]2C(=O)O[C@H]1C
inactive: K-562 leukemia 17.6% | MALME-3M melanoma 30.8% | MDA-MB-231 breast 28.7% | RXF 393 renal 46.3% | SF-268 CNS 31.3% | SF-295 CNS 10.3% | SF-539 CNS 38.3% | UACC-257 melanoma 17% | M14 melanoma 16.5% | HCT-15 colon 16.2% | SNB-75 CNS 28.5% | SNB-19 CNS 25.8% | U251 CNS 26.8% | PC-3 prostate 14.5% | SK-MEL-5 melanoma 10.5% | UACC-62 melanoma 13.6% | SK-MEL-28 melanoma 29%
active: HT29 colon 9.05% | LOX IMVI melanoma -25.3%

COc1cccc(N2CCN(c3ncnc4c3[nH]c3ccc(F)cc34)C[C@@H]2C)c1
inactive: HCT-15 colon 18.6%
active: K-562 leukemia -36% | MALME-3M melanoma -26.4% | MDA-MB-231 breast -4.16% | RXF 393 renal -27.1% | SF-268 CNS -1.64% | SF-295 CNS -14.9% | SF-539 CNS -32.2% | UACC-257 melanoma -27.6% | M14 melanoma -84.7% | HT29 colon 5.69% | SNB-75 CNS -59% | SNB-19 CNS -12% | U251 CNS -31.5% | PC-3 prostate -42.3% | SK-MEL-5 melanoma -90.9% | UACC-62 melanoma -70.8% | LOX IMVI melanoma 0.646% | SK-MEL-28 melanoma -26.8% | SK-MEL-2 melanoma -94.9%

CC(C)(C)Nc1nc2c(OCCc3ccccc3)cccn2c1-c1ccccc1Cl
inactive: SF-268 CNS 22.9% | SNB-75 CNS 34.5% | SNB-19 CNS 18.4%
active: K-562 leukemia 0.922% | MALME-3M melanoma -32% | MDA-MB-231 breast -32.6% | RXF 393 renal -43.6% | SF-295 CNS -56.8% | SF-539 CNS -74.7% | UACC-257 melanoma 1.9% | M14 melanoma 0.193% | HCT-15 colon -72.1% | HT29 colon -47.3% | U251 CNS -44.7% | PC-3 prostate -40% | SK-MEL-5 melanoma -92.5% | UACC-62 melanoma -42.1% | LOX IMVI melanoma -96% | SK-MEL-28 melanoma 0.829%

Clc1ccc2c(NCCCN3CCOCC3)c3oc4ccc(Cl)cc4c3nc2c1
active: K-562 leukemia 2.23% | HCT-15 colon 4.4% | LOX IMVI melanoma -82.8%
inactive: MALME-3M melanoma 89.3% | MDA-MB-231 breast 50.3% | RXF 393 renal 22.2% | SF-268 CNS 68.5% | SF-295 CNS 35% | SF-539 CNS 41.7% | UACC-257 melanoma 102% | M14 melanoma 97.5% | HT29 colon 33.5% | SNB-75 CNS 79.6% | SNB-19 CNS 69.6% | U251 CNS 44.1% | PC-3 prostate 60.8% | SK-MEL-5 melanoma 74.2% | UACC-62 melanoma 98.7% | SK-MEL-28 melanoma 80.4%

COc1ccc(COc2ccc(/C=C3/C(=O)Nc4cc(Cl)ccc43)cc2)cc1
inactive: K-562 leukemia 113% | MALME-3M melanoma 86.6% | MDA-MB-231 breast 91.2% | RXF 393 renal 105% | SF-268 CNS 99.5% | SF-295 CNS 101% | SF-539 CNS 85.8% | UACC-257 melanoma 106% | M14 melanoma 97.7% | HCT-15 colon 104% | HT29 colon 107% | SNB-75 CNS 83.8% | SNB-19 CNS 100% | U251 CNS 96.8% | PC-3 prostate 86.1% | SK-MEL-5 melanoma 96.7% | UACC-62 melanoma 88.6% | LOX IMVI melanoma 94.8% | SK-MEL-28 melanoma 98.7% | SK-MEL-2 melanoma 114%

CS(=O)(=O)Nc1ccc(-c2nn(-c3ccc(S(C)(=O)=O)cc3)cc2/C=C/C(=O)c2ccc(NC(=O)CO[N+](=O)[O-])cc2)cc1
inactive: K-562 leukemia 102% | MALME-3M melanoma 107% | MDA-MB-231 breast 93.4% | RXF 393 renal 95% | SF-268 CNS 108% | SF-295 CNS 97.2% | SF-539 CNS 101% | UACC-257 melanoma 103% | M14 melanoma 111% | HCT-15 colon 99.6% | HT29 colon 104% | SNB-75 CNS 108% | SNB-19 CNS 100% | U251 CNS 101% | PC-3 prostate 98.2% | SK-MEL-5 melanoma 100% | UACC-62 melanoma 100% | LOX IMVI melanoma 93.2% | SK-MEL-28 melanoma 104%

Cn1cc(-c2cc(N)n3nc(-c4cn(C)c5ccc(F)cc45)cc3n2)c2cc(F)ccc21
active: K-562 leukemia -26.2% | MDA-MB-231 breast 3.73% | SF-539 CNS -58.5% | HCT-15 colon 4.58% | HT29 colon -72.8% | U251 CNS -62.4% | LOX IMVI melanoma -61.9%
inactive: MALME-3M melanoma 90.8% | RXF 393 renal 26.2% | SF-268 CNS 19.6% | SF-295 CNS 80.1% | UACC-257 melanoma 101% | M14 melanoma 20.3% | SNB-75 CNS 109% | SNB-19 CNS 50.1% | PC-3 prostate 63.4% | SK-MEL-5 melanoma 104% | UACC-62 melanoma 62.5% | SK-MEL-28 melanoma 92.4% | SK-MEL-2 melanoma 110%

CN(C)CCCOc1c2ccccc2nc2c1oc1ccc(Cl)cc12
active: K-562 leukemia -14.3% | MALME-3M melanoma -8.62% | MDA-MB-231 breast 7.86% | RXF 393 renal -74.1% | SF-295 CNS 5.01% | SF-539 CNS 6.92% | M14 melanoma -87.3% | HCT-15 colon -21.4% | HT29 colon -43.4% | SNB-75 CNS 5.58% | PC-3 prostate 5.23% | SK-MEL-5 melanoma -16% | UACC-62 melanoma -49.7% | LOX IMVI melanoma -85.1% | SK-MEL-28 melanoma 9.1% | SK-MEL-2 melanoma 9.55%
inactive: SF-268 CNS 14.6% | UACC-257 melanoma 20% | SNB-19 CNS 16.1% | U251 CNS 16.7%

COc1ccc(-c2cc(C(=O)N=Nc3c(O)[nH]c4ccccc34)c3ccccc3n2)cc1OC
inactive: K-562 leukemia 106% | MALME-3M melanoma 95.6% | MDA-MB-231 breast 91.5% | RXF 393 renal 101% | SF-268 CNS 100% | SF-295 CNS 95.7% | SF-539 CNS 95.6% | UACC-257 melanoma 98.2% | M14 melanoma 95.6% | HCT-15 colon 96.9% | HT29 colon 102% | SNB-75 CNS 92% | SNB-19 CNS 97.9% | U251 CNS 95.3% | PC-3 prostate 91.6% | SK-MEL-5 melanoma 97.3% | UACC-62 melanoma 91.5% | LOX IMVI melanoma 105% | SK-MEL-28 melanoma 98.1% | SK-MEL-2 melanoma 107%

O=C1c2c(c3c4cccnc4[nH]c3c3ccc4ccccc4c23)C(=O)N1CCO
inactive: K-562 leukemia 51.4% | MALME-3M melanoma 114% | MDA-MB-231 breast 78.8% | RXF 393 renal 101% | SF-268 CNS 78.4% | SF-295 CNS 50.9% | SF-539 CNS 78.7% | UACC-257 melanoma 92.7% | M14 melanoma 86.1% | HCT-15 colon 72.1% | HT29 colon 75.6% | SNB-75 CNS 118% | SNB-19 CNS 69.9% | U251 CNS 51.4% | PC-3 prostate 70.1% | SK-MEL-5 melanoma 81.4% | UACC-62 melanoma 46.5% | LOX IMVI melanoma 51.7% | SK-MEL-28 melanoma 102% | SK-MEL-2 melanoma 138%

COc1cc2nc(-c3ccc(C(F)(F)F)cc3)cc(OCCCNCC3CCCO3)c2cc1OC (stereo not given)
inactive: K-562 leukemia 10.2% | MDA-MB-231 breast 18.2% | SF-268 CNS 59.5% | SF-539 CNS 45.5% | HCT-15 colon 13.7% | SNB-19 CNS 75.3% | U251 CNS 55.7% | PC-3 prostate 45.4% | SK-MEL-2 melanoma 91.7%
active: MALME-3M melanoma -15.6% | RXF 393 renal 3.22% | SF-295 CNS -33.6% | UACC-257 melanoma -38.7% | M14 melanoma -66.5% | HT29 colon -7.81% | SNB-75 CNS 8.73% | SK-MEL-5 melanoma 4.75% | UACC-62 melanoma -22.1% | LOX IMVI melanoma -13.4% | SK-MEL-28 melanoma -26.8%

C#C[C@]1(O)CC[C@H]2[C@@H]3CC=C4c5sc(Nc6ccc(Cl)cn6)nc5CC[C@]4(C)[C@H]3CC[C@@]21C
active: K-562 leukemia 9.48% | RXF 393 renal -53.2% | SF-295 CNS -63% | SF-539 CNS -30.8% | UACC-257 melanoma -45.2% | SNB-75 CNS -0.325% | LOX IMVI melanoma 0.11% | SK-MEL-28 melanoma -27% | SK-MEL-2 melanoma -13.4%
inactive: MALME-3M melanoma 58.3% | MDA-MB-231 breast 27.2% | SF-268 CNS 43.7% | M14 melanoma 50.7% | HCT-15 colon 39.7% | HT29 colon 47.2% | SNB-19 CNS 54.5% | U251 CNS 19.1% | PC-3 prostate 29.9% | SK-MEL-5 melanoma 84% | UACC-62 melanoma 28.3%

CCOc1ccc([C@H]2C(C(=O)c3ccc(Cl)cc3)C3(N[C@@H]2c2ccccc2)C(=O)Nc2ccc(Br)cc23)cc1 (stereo not given in full)
active: HT29 colon -27.1% | LOX IMVI melanoma -36.2%
inactive: K-562 leukemia 14.2% | MALME-3M melanoma 64.8% | MDA-MB-231 breast 11% | RXF 393 renal 16.6% | SF-268 CNS 28.9% | SF-295 CNS 37.8% | SF-539 CNS 48.8% | UACC-257 melanoma 68.5% | M14 melanoma 37.6% | HCT-15 colon 33.4% | SNB-75 CNS 26.9% | SNB-19 CNS 47.6% | U251 CNS 13.5% | PC-3 prostate 13.8% | SK-MEL-5 melanoma 47.8% | UACC-62 melanoma 51.4% | SK-MEL-28 melanoma 75.2%

[Cl][Ru].c1ccc(-c2cccc(-c3ccccn3)n2)nc1.c1ccc(-c2ccnc3c2ccc2c(-c4ccccc4)ccnc23)cc1
active: MALME-3M melanoma 2.72% | SNB-75 CNS 1.93% | SK-MEL-2 melanoma -36.9%
inactive: K-562 leukemia 32.4% | MDA-MB-231 breast 32.3% | RXF 393 renal 48.4% | SF-268 CNS 28.5% | SF-295 CNS 95.7% | SF-539 CNS 15.3% | UACC-257 melanoma 26.9% | M14 melanoma 71.1% | HCT-15 colon 90.4% | HT29 colon 21% | SNB-19 CNS 23.5% | U251 CNS 31.7% | PC-3 prostate 23.6% | SK-MEL-5 melanoma 73.1% | UACC-62 melanoma 14.2% | LOX IMVI melanoma 37.4% | SK-MEL-28 melanoma 31.3%
